This note sets out measurements from the antibiotic and cytotoxicity screens of Wong et al. (2023).

Among all 39,000 compounds or so, about 3,300 (8.5%) were called active. The sample holds actives, similar compounds and a random draw of the others, so the mix is not that of the screen.

The test system of the test is HepG2. The experiment in a line: cytotoxicity call (relative viability < 0.9). The settings on record: 10 µM.
On to `O=C(N[C@H](c1ccc(F)cc1)c1ccc2ccccc2n1)C1CCN(CCOc2ccc(Cl)cc2)CC1`, for which the cytotoxicity call was “inactive”.
Under `C[C@@H]1CCCCO[C@@H](CN(C)S(=O)(=O)c2cccs2)[C@H](C)CN([C@@H](C)CO)C(=O)c2cc(NC(=O)NC3CCCCC3)ccc2O1` stands “inactive”; under `COc1ccc2c3c([nH]c2c1)[C@H](CO)N(C[C@]13CCN(CC1)Cc1cc(on1)-c1ccccc1)C(=O)Nc1ccc(cc1)F`, “inactive”.
With `CC(C)[C@@H](CC[C@@H](C)[C@H]1CC[C@H]2[C@@H]3[C@H](O)C[C@H]4C[C@@H](NCCCNCCCCN)CC[C@]4(C)[C@H]3CC[C@]12C)OS(=O)(=O)O`, the cytotoxicity call is “active”.
Under `COc1ccc(S(=O)(=O)Nc2ccc3c(c2)C(=O)N([C@@H](C)CO)C[C@H](C)[C@@H](CN(C)Cc2ccc4c(c2)OCO4)OCCCC[C@@H](C)O3)cc1` stands “inactive”; under `CC(C)NC(=O)N(C)C[C@H]1Oc2ccc(NC(=O)CCCN(C)C)cc2C(=O)N([C@H](C)CO)C[C@H]1C`, “inactive”; under `C[C@@H]1CN([C@H](C)CO)C(=O)c2cccc(NC(=O)Nc3cccc4ccccc34)c2O[C@@H]1CN(C)C(=O)Nc1ccc(C(F)(F)F)cc1`, “active”.
`C[C@@H]1CN([C@@H](C)CO)C(=O)c2cc(C#CC3(O)CCCC3)cnc2O[C@@H]1CN(C)S(C)(=O)=O`: the cytotoxicity call is “inactive”.
On to `O=C(C1=C[C@@H](c2csc3ccccc23)C[C@@H](OCc2ccc(CO)cc2)O1)N1CCN(Cc2ccccc2)CC1`, for which the cytotoxicity call was “inactive”.
For the compound `Cc1noc(C)c1NC(=O)N(C)C[C@H]1OCCCC[C@@H](C)Oc2ccc(NS(=O)(=O)c3ccc(F)cc3)cc2C(=O)N([C@@H](C)CO)C[C@H]1C`, the cytotoxicity call was “inactive”.
With `COc1ccc(S(=O)(=O)Nc2ccc3c(c2)C(=O)N([C@@H](C)CO)C[C@@H](C)[C@@H](CN(C)C(=O)Nc2cccc4ccccc24)O3)cc1`, the cytotoxicity call was “inactive”.
For the compound `CCc1nc2ccc(C(=O)Nc3cc(-c4ccccc4)ccc3OC)cn2c1N(C)C(=O)c1cccc(OC)c1`, the cytotoxicity call is “inactive”.
Turning to `C[C@H]1CN([C@@H](C)CO)C(=O)c2cc(NC(=O)Cc3cn(C)c4ccccc34)ccc2O[C@@H]1CN(C)Cc1ccc(-c2ccccc2)cc1`, the cytotoxicity call is “active”.
Under `COc1ccc(NC(=O)Nc2ccc3c(c2)[C@@H]2C[C@@H](CC(=O)NCC(F)(F)F)O[C@@H](CO)[C@@H]2O3)cc1` stands “inactive”; under `CCCNC(=O)C[C@H]1CC[C@@H]2[C@@H](COc3ccc(NS(=O)(=O)c4ccccc4C)cc3C(=O)N2C)O1`, “inactive”.
In the case of `COc1ccc(CN(C)C[C@@H]2OCCCC[C@@H](C)Oc3ccc(NC(=O)Nc4c(C)noc4C)cc3C(=O)N([C@@H](C)CO)C[C@@H]2C)cc1`, the cytotoxicity call is “inactive”.
Under `O=S(=O)(NCC[C@@H]1CC[C@@H](NS(=O)(=O)c2ccccc2Cl)[C@H](CO)O1)c1ccc(F)cc1` stands “inactive”; under `O=C(C[C@@H]1C[C@H]2c3cc(NC(=O)NC4CCCC4)ccc3O[C@H]2[C@@H](CO)O1)NCc1ccc(Oc2ccccc2)cc1`, “inactive”.
Consider `COc1ccc(NC(=O)Nc2ccc3c(c2)CC(=O)N([C@H](C)CO)C[C@@H](C)[C@H](CN(C)Cc2ccc(Oc4ccccc4)cc2)O3)cc1`, for which the cytotoxicity call is “active”.
Under `O=C(O)CC(O)(CC(=O)O)C(=O)O` [listing 1 of 2 here] stands “inactive”.
Under `C=c1cc(C)ccc1=C1NN=C(NC(=O)CC)O1` stands “inactive”.
Regarding `COC(=O)c1c(CC[C@@H](CO)NC(=O)N2CCC[C@H]2Cn2cc(Cc3ccccc3)nn2)oc(C(C)=O)c1C(=O)OC`, the cytotoxicity call was “inactive”.
As for `O=c1[nH]cc(S(=O)(=O)N2CCN(c3ccccc3F)CC2)c(=O)[nH]1`, the cytotoxicity call was “inactive”.
For `Cc1noc(C)c1S(=O)(=O)Nc1ccc2c(c1)C(=O)N([C@H](C)CO)C[C@H](C)[C@H](CN(C)C(=O)Nc1ccc(C(F)(F)F)cc1)OCCCC[C@@H](C)O2`, the cytotoxicity call was “inactive”.
Consider `C[C@@H]1CCCCO[C@@H](CN(C)CC2CCCCC2)[C@@H](C)CN([C@@H](C)CO)C(=O)c2cc(NC(=O)NC3CCCCC3)ccc2O1`, for which the cytotoxicity call was “inactive”.
Regarding `C[C@H](CO)N1C[C@H](C)[C@H](CN(C)Cc2ccc(F)cc2)Oc2cc(C#CCN(C)C)ccc2S1(=O)=O`, the cytotoxicity call was “active”.
Take `O=C(NCCN1CCOCC1)[C@@H]1c2ccccc2C(=O)N(C2Cc3ccccc3C2)[C@H]1c1ccc(CO)cc1`: the cytotoxicity call was “inactive”.
Under `C[C@H](CO)N1C[C@H](C)[C@H](CN(C)C(=O)NC2CCCCC2)Oc2c(NC(=O)Nc3ccc(C(F)(F)F)cc3)cccc2C1=O` stands “active”.
Under `O=C(O)CC(O)(CC(=O)O)C(=O)O` [listing 2 of 2 here] stands “inactive”; under `C[C@@H]1CCCCO[C@H](CN(C)C(=O)C2CCCCC2)[C@H](C)CN([C@H](C)CO)C(=O)c2cc(NS(=O)(=O)c3ccc(F)cc3)ccc2O1`, “inactive”; under `O=C(CN1CCOCC1)NCC[C@H]1CC[C@@H](NC(=O)c2ccc3c(c2)OCO3)[C@@H](CO)O1`, “inactive”.
Under `COc1ccc([Si](C)(C)[C@@H]2[C@@H](CC(=O)N(CCO)Cc3ccccc3)O[C@]3(C(=O)N(Cc4ccc(N5CCC5=O)cc4)c4ccccc43)[C@H]2C)cc1` stands “inactive”; under `CN(C)CC#Cc1ccc([C@@H]2[C@H](CO)N3C(=O)CN(C(=O)CN(C)C)C[C@@H]23)cc1`, “inactive”; under `O=C(C[C@@H]1CC[C@@H]2[C@H](COC[C@@H](O)CN2S(=O)(=O)c2cccc(Cl)c2)O1)NCc1ccc2c(c1)OCO2`, “inactive”.
As to `O=C(C1=C[C@H](c2csc3ccccc23)C[C@H](OCc2ccc(CO)cc2)O1)N1CCN(Cc2ccc3c(c2)OCO3)CC1`, the cytotoxicity call was “inactive”.
Take `C[C@@H]1CN([C@H](C)CO)C(=O)c2cc(NC(=O)Nc3cccc4ccccc34)ccc2O[C@@H](C)CCCCO[C@H]1CN(C)Cc1ccc(C(F)(F)F)cc1`: the cytotoxicity call was “inactive”.
Under `COc1ccc(NC(=O)Nc2ccc3c(c2)C(=O)N([C@@H](C)CO)C[C@@H](C)[C@@H](CN(C)C(=O)Nc2ccc(C(F)(F)F)cc2)OCCCC[C@@H](C)O3)cc1` stands “inactive”.
Under `C[C@@H]1CN([C@H](C)CO)C(=O)c2cc(NC(=O)c3ccccc3)ccc2O[C@@H](C)CCCCO[C@@H]1CN(C)CC1CCCCC1` stands “inactive”; under `C[C@@H]1CCCCO[C@@H](CN(C)C(=O)NC2CCCCC2)[C@@H](C)CN([C@@H](C)CO)C(=O)c2cc(NC(=O)Nc3ccc(F)cc3)ccc2O1`, “inactive”.
For the compound `Cc1ccc(S(=O)(=O)Nc2ccc3c(c2)CC(=O)N([C@@H](C)CO)C[C@H](C)[C@@H](CN(C)Cc2ccc(-c4ccccc4)cc2)O3)cc1`, the cytotoxicity call is “inactive”.
Under `COc1ccc(NC(=O)Nc2ccc3c(c2)C(=O)N([C@H](C)CO)C[C@@H](C)[C@@H](CN(C)Cc2ccc(-c4ccccc4)cc2)O3)cc1` stands “active”.
Consider `Cc1ccc(S(=O)(=O)Nc2ccc3c(c2)C(=O)N([C@@H](C)CO)C[C@@H](C)[C@@H](CN(C)Cc2ccccc2)OCCCC[C@H](C)O3)cc1`, for which the cytotoxicity call is “inactive”.
Under `CN(C)Cc1cn(CC[C@@H]2CC[C@H](N)[C@@H](CO)O2)nn1` stands “inactive”; under `C[C@H](CO)N1C[C@H](C)[C@H](CN(C)Cc2ccc(-c3ccccc3)cc2)Oc2ccc(NC(=O)Nc3ccc(F)cc3)cc2CC1=O`, “active”.
Consider `Cc1noc(C)c1NC(=O)N(C)C[C@@H]1Oc2ncc(C#CCN(C)C)cc2C(=O)N([C@H](C)CO)C[C@H]1C`, for which the cytotoxicity call is “inactive”.
Under `O=C(C[C@@H]1C[C@H]2c3cc(NC(=O)c4ccc5c(c4)OCO5)ccc3O[C@H]2[C@H](CO)O1)NCCc1ccccc1` stands “inactive”; under `C[C@H](CO)N1C[C@H](C)[C@@H](CN(C)C(=O)NC2CCCCC2)Oc2cc(-c3cccnc3)ccc2S1(=O)=O`, “inactive”.
`C=CCN1C(=O)[C@@]2(O[C@@H](CCO)[C@H]([Si](C)(C)F)[C@H]2C)c2cc(N3C(=O)c4cccc5cccc3c45)ccc21`: the cytotoxicity call is “inactive”.
